High-throughput results (PubChem)
Rows were chosen to be rich in hits. Some 2.4% of all compounds tested hit in one or more screens of this group.
CHO-K1 Ca PAM: nonselective calcium activators in parental CHO-K1 cells, primary screen, counter-screen for M1 PAM project, cell-based, Fluo-8 calcium fluorescence, full deck, 1536-well | ATP EC20; 0% at ATP EC20, 100% at ATP max | AID 602247, 2012 | actives 0.02% (n = 360,000) | activation, % at 3 µM;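 active = activation above the run cutoff, the mean activation of all test compounds plus 3 SD, cut at about 40% in these data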;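 note: peak over basal fluorescence ratio in a 140 s read after ATP addition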
CHRM1 antagonist: human M1 muscarinic receptor antagonists, primary screen, CHO-K1 cells, Fluo-8 calcium fluorescence, 1536-well | Muscarinic acetylcholine receptor M1 (Homo sapiens), P11229 | CHO-K1 hM1, ACh EC80 antagonist | inhibition, % at 3 µM | actives 1.3% (n = 360,000) | AID 588852, 2011;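 active = percent inhibition above its own plate's cutoff, namely the mean of that plate's compound wells plus 3 SD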;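 note: peak over basal fluorescence ratio during 140 s after agonist addition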
Target sequence (P11229 whole entry, looked up): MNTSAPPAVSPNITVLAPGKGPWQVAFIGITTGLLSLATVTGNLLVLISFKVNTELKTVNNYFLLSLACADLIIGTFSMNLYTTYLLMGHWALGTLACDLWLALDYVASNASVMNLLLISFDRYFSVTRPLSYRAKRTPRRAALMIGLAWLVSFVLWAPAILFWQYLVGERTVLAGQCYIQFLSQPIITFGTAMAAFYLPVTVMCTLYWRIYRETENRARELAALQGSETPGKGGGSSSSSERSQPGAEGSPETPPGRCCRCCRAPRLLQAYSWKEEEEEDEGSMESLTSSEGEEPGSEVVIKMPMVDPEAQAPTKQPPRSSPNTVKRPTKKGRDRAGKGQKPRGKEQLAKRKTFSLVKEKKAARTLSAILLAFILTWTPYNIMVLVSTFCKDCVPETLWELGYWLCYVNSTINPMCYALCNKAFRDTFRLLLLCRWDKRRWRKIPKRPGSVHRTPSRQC
CHO-K1 Ca antag: M1 antagonist counterscreen hit in parental CHO-K1 cells | AID 602250 | ATP-induced calcium, Fluo-8 fluorescence | actives 0.6% (n = 360,000) | inhibition, % at 3 µM;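 active = inhibition above a per-plate cutoff, the plate's mean sample inhibition plus 3 SD, cut at about 24% in these data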
CHRM1 agonist: human M1 muscarinic receptor agonists, primary screen, Fluo-8 calcium fluorescence, CHO-K1 cells, HTS; Muscarinic acetylcholine receptor M1 (Homo sapiens), P11229; CHO-K1 hM1, agonist mode; 0% DMSO, 100% acetylcholine EC100; activation, % at 3 µM; actives 0.33% (n = 360,000);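 active = activation above the run's mean compound activation plus 3 SD, cut at about 16% in these data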;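 note: peak over basal fluorescence ratio within a 140 s kinetic read after compound addition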
M1 ag parental: counter-screen for M1 agonists: effect in parental CHO-K1 cells; activation, % at 3 µM; actives 0.48% (n = 360,000); Fluo-8 calcium fluorescence; scaled to maximal ATP response, vehicle zero; AID 602248, 2012; in the data active = activation above about 15%;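 note: untransfected CHO-K1 host cells lacking M1 receptor as counterscreen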
M1 PAM: human M1 muscarinic receptor positive allosteric modulators, primary screen, CHO-K1 cells, Fluo-8 calcium fluorescence, 1536-well; Muscarinic acetylcholine receptor M1 (Homo sapiens), P11229; CHO-K1 hM1, ACh EC20; 0% = ACh EC20, 100% = maximal ACh; activation, % at 3 µM; actives 0.088% (n = 360,000); in the data active = activation above about 19%, passing the limit was not always enough
Each line names hits and unclear results; the compound was inactive in the other large screens.

Cc1occc1C(=O)N1CCC2(CCCN(Cc3ccc(F)c(F)c3)C2)C1 (stereo not drawn)	CHRM1 antagonist 65
CCOCCc1nnc(NC(=O)C2CC(=O)N(c3ccc(OCC)cc3)C2)s1 (stereo not drawn)	none
CCOC(=O)c1ccc(CNC(=O)CCC(=O)O)cc1	none
CC1CCCCC12NC(=O)N(CC(=O)N1CCN(C(=O)c3ccco3)CC1)C2=O (stereo not drawn)	none
O=S(=O)(c1ccc2ccccc2c1)N1CCN(C(=S)Nc2ccccc2F)CC1	none
Cc1ccc(CS(=O)Cc2ccc(C(=O)NCc3ccccc3Cl)o2)cc1 (stereo not drawn)	CHRM1 antagonist 39.4
CCOc1ccc(CCNC(=O)CCNC(=O)c2ccccc2Cl)cc1OCC	none
O=C(O)CN1C(=O)/C(=C/C=C/c2ccccc2)SC1=S	CHO-K1 Ca antag 31
O=Nc1c(O)n(Cc2c(Cl)cccc2Cl)c2ccccc12	CHRM1 agonist 36.2
CCc1nc(SCC(=O)NCCc2ccccc2)c2oc3ccccc3c2n1	none
CCC(CC)c1nnc(NC(=O)COc2ccc3c(c2)OCO3)s1	M1 ag parental 20.4
O=C1C(=O)N(CCS(=O)(=O)c2ccccc2)c2ccc(Cl)cc21	CHRM1 agonist 17.2
Cc1cnc(CNC(=O)c2ccc3oc(C(C)C)nc3c2)[nH]1	none
Cc1ccc(SCC(=O)Nc2ccc(N3CCN(C)CC3)c(F)c2)c(C)c1	CHRM1 antagonist 30.4
Fc1ccc(-n2c(=S)[nH]c3cccnc32)cc1	none
COC(=O)C(NC(=O)c1ccccc1C)(Nc1ncc(S(=O)(=O)c2ccc([N+](=O)[O-])cc2)s1)C(F)(F)F (stereo not drawn)	CHRM1 agonist 17.4
O=C(Nc1ccc(Cl)c(Cl)c1)c1cccc(S(=O)(=O)NCc2cccnc2)c1	CHO-K1 Ca antag 28, M1 ag parental 20
COc1cccc(C(=O)C2CCCN(CC3=Cc4cc(OC)ccc4OC3)C2)c1 (stereo not drawn)	CHRM1 antagonist 42
COc1ccc(Cc2nnc(SCc3nc4ccccc4c(=O)[nH]3)n2C)cc1	none
O=C1CCC(O)CCN1CCSc1ccccc1 (stereo not drawn)	none
Cn1nc(C(C)(C)C)cc1C(=O)N1CCCCC1c1cc(C(=O)Nc2ccc3c(c2)OCO3)no1 (stereo not drawn)	none
CCOC(=O)C1CCCN(c2c(C(=O)c3ccccc3)cnc3ccccc23)C1 (stereo not drawn)	CHRM1 antagonist 30, CHRM1 agonist 38
CC(NC(=O)Nc1cccc(Cl)c1)C(c1cccs1)N1CCCC1 (stereo not drawn)	none
CC1CCCCC1NC(=O)c1ccc(-n2cncn2)cc1 (stereo not drawn)	none
COc1ccc(NC(=O)CN2C(=O)CSc3ncccc32)cc1	none
CC(C)(C)OC(=O)N1CCC(C(=O)Nc2ccc(C(=O)NCc3ccccc3)cc2)CC1	none
COc1ccc(-c2[nH]ncc2CN2CCCC(C(=O)c3cccc(OC)c3)C2)cc1 (stereo not drawn)	none
CN(C)CC/C=C1\c2ccccc2Sc2cc(F)c(Cl)cc21	CHRM1 antagonist 100
O=C1C(=O)N(CCN2CCOCC2)C(c2ccc(F)cc2)/C1=C(/O)c1ccc(S(=O)(=O)N2CCOCC2)cc1 (stereo not drawn)	CHRM1 antagonist 31.1
Cc1ccc(C(=O)CCC(=O)OCC(=O)NNC(=O)c2ccccc2Cl)cc1	none
CC(C)c1ccc(S(=O)(=O)N2CCN(C(=O)c3cc([N+](=O)[O-])ccc3N3CCOCC3)CC2)cc1	none
O=C(NC(=S)Nc1ccc(F)c(Cl)c1)C1CC1	none
COc1ccc(S(=O)(=O)Nc2cccc(N(C)S(C)(=O)=O)c2)cc1Br	M1 ag parental 16
CN(C)CCCC(C)(O)C(C)(C)c1ccccc1 (stereo not drawn)	none
CCOC(=O)C1CCCN(C(=S)Nc2cccc(Cl)c2C)C1 (stereo not drawn)	CHRM1 antagonist 57, CHRM1 agonist 68
CC(C(=O)Nc1cccc([N+](=O)[O-])c1)[n+]1ccccc1 (stereo not drawn)	none
COc1ccc(CC2(CO)CCN(CC3=Cc4cc(Cl)ccc4OC3)CC2)cc1	CHRM1 antagonist 27
C/C(N)=C(/C#N)C(=O)CSc1nc2scc(-c3ccccc3)c2c(=O)n1C	none
CCc1ccc(CN(C)Cc2c(C(=O)N3CCOCC3)nc3c(C)cccn23)nc1	none
N#Cc1c(C(F)(F)F)cc(-c2ccco2)nc1SCc1ccccn1	M1 ag parental 18
CC(C)(C(N)=O)c1ccccc1	none
CCOC(=O)N(C)[C@H]1C[C@H]2c3[nH]c4ccccc4c3CCN2C[C@H]1[C@H](C)O	none
c1ccc(COc2ccc(OCCCNC3CCCC3)cc2)cc1	CHRM1 antagonist 28.7
COc1ccc(-c2cn(-c3ccc(SC(F)F)cc3)c3[n+]2CCC3)cc1OC	none
COc1ccc(Br)cc1CSC(=N)N	none
CN(C)CC/C=C1\c2cc(Cl)ccc2Sc2cc(F)c(F)cc21	CHRM1 antagonist 100
CCSc1ccc2c(c1)N(CCCN1CCN(C)CC1)c1ccccc1S2	none
COc1ccc(-c2coc3c(C(=O)Nc4cc(OC)c(OC)c(OC)c4)cccc23)c(C)c1	CHRM1 antagonist 45.4
COc1ccc(S(=O)(=O)c2nnn(-c3cccc(Cl)c3)c2N)cc1	CHO-K1 Ca antag 25
COc1ccc(CCNC(=O)c2cn3ccc(C)cc3n2)cc1OC	none
O=C(Nc1cccc(S(=O)(=O)Nc2ccc(Cl)cc2)c1)c1ccc(Cl)nc1	CHRM1 antagonist 29, CHO-K1 Ca antag 28
Cc1ccc(/C=N/NC(=O)c2ccccc2OCc2ccc(F)cc2)o1	CHO-K1 Ca PAM 43
COc1cccc(NC(=O)Nc2nc(SC(C)(C)C)ns2)c1	CHRM1 antagonist 37.0, CHO-K1 Ca antag 24.3, M1 ag parental 18.8
COC(=O)c1ccc2nc(NC(=O)COC(=O)CSc3nc(C)cc(C)n3)sc2c1	M1 ag parental 15
